# Measured values reported in PubChem BioAssay AID434927 (Sanford-Burnham Center for Chemical Genomics, 2010).
# The source made the active and inactive calls.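 Rule for the calls: active = inhibition above about 23% in any of six single-dose repeats (limit read from the data); inactive = the rest.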
# Molecular target: Intestinal-type alkaline phosphatase (Homo sapiens) (UniProt P09923)
# Assay: suppression of intestinal alkaline phosphatase activity – biochemical, luminescence, single concentration, uHTS hits, confirmation (AID 434927);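 note: plate controls were DMSO wells with enzyme for no effect and wells lacking enzyme for full effect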
# Conditions: purified human IAP, CDP-Star luminescence, 30 min; at 8.3 µM; active compounds read high
# Chain of Intestinal-type alkaline phosphatase (Homo sapiens) (P09923 whole entry, looked up): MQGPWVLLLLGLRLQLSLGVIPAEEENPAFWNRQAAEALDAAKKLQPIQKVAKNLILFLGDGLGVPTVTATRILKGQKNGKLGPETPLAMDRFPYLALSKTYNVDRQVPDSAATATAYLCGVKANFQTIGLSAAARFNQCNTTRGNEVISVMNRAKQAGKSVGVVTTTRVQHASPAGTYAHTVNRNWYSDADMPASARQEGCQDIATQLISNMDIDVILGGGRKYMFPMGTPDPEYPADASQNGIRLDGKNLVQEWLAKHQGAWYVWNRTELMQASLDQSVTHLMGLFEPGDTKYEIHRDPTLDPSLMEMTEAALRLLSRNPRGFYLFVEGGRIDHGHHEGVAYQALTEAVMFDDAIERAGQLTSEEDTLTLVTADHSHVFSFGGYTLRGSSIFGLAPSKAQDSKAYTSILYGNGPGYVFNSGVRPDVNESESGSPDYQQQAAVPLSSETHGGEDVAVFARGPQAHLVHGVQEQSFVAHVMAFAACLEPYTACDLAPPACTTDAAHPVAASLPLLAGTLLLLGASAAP
row,Structure (SMILES),inhibition
1,O=C(NN1C(=O)/C(=C/c2ccc(O)c([N+](=O)[O-])c2)SC1=S)c1ccccc1Cl,38.9% (active)
2,Cc1cc(Br)ccc1SCC(=O)OC/C(O)=C(\C#N)c1nc2ccccc2[nH]1,-67.4% (inactive)
3,C#CCOCCOCCOCCNc1nc(N2CCN(C(=O)CCCCCCCCCCNC(=O)[C@H]([C@@H](C)CC)n3cc(CCCCN=C(N)N)nn3)CC2)nc(N2CCN(C(=O)CCCCCCCCCCNC(=O)[C@H](CO)n3cc(CCCSC)nn3)CC2)n1,38.5% (active)
4,O=C(CSc1nc(-c2cccs2)cc(C(F)(F)F)n1)NCc1ccccc1,36.7% (active)
5,CSCCC(NS(=O)(=O)c1ccc(C)cc1)C(=O)NNC(=O)c1csc(N2CCOCC2)n1 (centres undefined),48.3% (active)
6,COc1ccc(C(=O)Nc2cccc3c2C(=O)NC3=O)cc1S(=O)(=O)N1CCOCC1,-85.1% (inactive)
7,COc1cc(/C=N\NS(=O)(=O)c2ccccc2)cc(OC)c1OC,30.7% (active)
8,O=C(NC1CCCCCC1)c1ccc(-n2cnnc2)cc1,-58.8% (inactive)
9,Cc1cccc(OCC(=O)NNC(=O)c2ccc3nc[nH]c3c2)c1,-117% (inactive)
10,Nc1ccc(-c2c3ccc(=O)cc-3oc3cc(O)ccc23)cc1C(=O)O,64.5% (active)
11,c1ccc(Nc2ccnc(Nc3ccccc3)n2)cc1,-43.5% (inactive)
12,CCC(OC(=O)C1=Cc2ccccc2OC1)C(=O)NC1CCCC1 (centres undefined),-52.5% (inactive)
13,Cc1cccc(-n2ncc3c(NNC(=O)c4ccco4)ncnc32)c1,-74.5% (inactive)
14,Cc1ccc2c(c1)nnc1nnc(SCC(=O)O)n12,33.9% (active)
15,Nc1c(N2CCCC2)cc(Cl)c2nonc12,41.3% (active)
16,CC(=O)N1CCOc2ccc(S(=O)(=O)N3CCCC(C)C3)cc21 (centres undefined),54% (active)
17,CC(C)CCNc1ncnc2c1nnn2Cc1ccccc1Cl,40.2% (active)

row,Structure (SMILES),inhibition
1,Cc1cccn2c(=O)c3cc(C(=O)NC4CCCC4)c(=N)n(C4CCCCC4)c3nc12,-122% (inactive)
2,CCOc1ccc(CC(=O)NNC(=S)NC2CCCCC2)cc1OCC,-79.5% (inactive)
3,COc1ccc(C2=NN(C3=NN=C(N)Cc4ncnn43)C(O)(C(F)(F)F)C2)cc1 (centres undefined),42% (active)
4,CCN(CC)c1ccc(N=Nc2nn(C)c(C)c2[N+](=O)[O-])cc1,34.7% (active)
5,Cc1ccc(NC(=O)C2CC(=O)Nc3nc4ccccc4n32)c(C)c1 (centres undefined),38.4% (active)
6,CC(C)(C)OC(=O)N1CCC(NC(=O)c2[nH]cnc2C(=O)Nc2ccon2)CC1,37% (active)
7,CCN(CC)c1ccc(/C=N/NC(=O)c2nnn(-c3nonc3N)c2C(C)C)c(O)c1,32.4% (active)
8,CCOC(=O)c1c(C)[nH]c(C(=O)N/N=C/c2cc([N+](=O)[O-])ccc2O)c1C,29.6% (active)
9,O=C(NNC(=S)NC1CCCCC1)c1ccccc1Br,-42.5% (inactive)
10,CC(=O)Nc1cccc(C(=O)NNC(=O)c2n[nH]c(=O)c3ccccc23)c1,-125% (inactive)
11,CCC1CCCCN1C1Sc2ccc(C(=O)OC)cc2NC1=O (centres undefined),-69.1% (inactive)
12,COc1ccccc1CCNC(=O)C1CCN(c2nnc(C)c3c(C)n(-c4ccc(C)cc4)nc23)CC1,30.8% (active)
13,COc1ccccc1C1CN(c2ccccc2)N=C1c1cccs1 (centres undefined),-128% (inactive)
14,Cc1ccc(O)c(/C=N/NC(=O)c2[nH]ncc2Br)c1,23.2% (active)
15,CC[n+]1c(/C=C/c2c[nH]c3ccccc23)ccc2cc(C)ccc21,-85.7% (inactive)
16,O=C(CSc1ncn[nH]1)NCCc1ccccc1,-113% (inactive)
17,O=C(N/N=C/c1cccc([N+](=O)[O-])c1)c1nc2ccccc2c(=O)[nH]1,33.3% (active)
